Activity calls are given as the source filed them. A call without a number means that no potency is given here. The call rests on the fitted dose curve; in most records, active means well fitted activation curve with a large enough effect; inconclusive means small, poorly fitted or top-dose-only effect; inactive means no such curve, though single readings can be large or run the other way.
assay: Confirmatory qHTS for Identification of Small Molecule Activators of Huntingtin-Antisense Promoter Activity; conditions: HEK293 HTT-AS promoter firefly luciferase reporter, 24 h; series mostly up to 57.5 µM
Method in brief: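 Plated reporter HEK293 cells (24 h) received library compounds at up to 57.5 uM final or 50 uM PTC124, incubated 24 h at 37C; firefly luciferase luminescence was then recorded with Dual-Glo reagent.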
Potency means the concentration at half of the fitted maximal effect.

| Compound | Potency |
| --- | --- |
| COc1cccc(CNC(=O)Cn2c(=O)oc3cc(S(=O)(=O)N4CCC(C)CC4)ccc32)c1 | inactive |
| CCOc1ccc(CNC(=O)C2CCN(c3nnc(-n4c(C)ccc4C)s3)CC2)cc1 | inactive |
| Cc1ccccc1-c1noc(CSc2nc3ccccc3[nH]2)n1 | inactive |
| CCCOc1ccccc1C(=O)N1CCC(c2nc3ccccc3s2)CC1 | inactive |
| COc1ccc(CCNc2ncnc3onc(C)c23)c(OC)c1 | inactive |
| CCN1C(=O)c2ccccc2Sc2ccc(NC(=O)c3cccc(C)c3)cc21 | inactive |
| O=C(COCc1cc(-c2cccs2)on1)N1CCN(c2cccc(Cl)c2)CC1 | inactive |
| COc1ccc(NC(=O)c2ccc(-c3nc(CSc4ccccc4)c(C)o3)cc2)c(OC)c1 | inactive |
| Cn1c(=O)n(C)c2cc(NS(=O)(=O)c3ccc(C(C)(C)C)cc3)c(NCc3ccccc3)cc21 | inactive |
| CC(C)c1ccc(NC(=O)c2ccc(F)c(S(=O)(=O)N3CCc4ccccc4C3)c2)cc1 | inactive |
| CCCCN1C(C(=O)c2ccccc2)=C(OC(C)=O)c2ccccc2S1(=O)=O | inactive |
| CCc1ccc(NC(=O)C2CCCN(S(=O)(=O)c3cccc4nsnc34)C2)cc1 (centres undefined) | inactive |
| CCOC(=O)c1ccc(N2C(=O)c3[nH]nc(-c4ccc(OCC)cc4)c3C2c2cccs2)cc1 (centres undefined) | inactive |
| COc1cc(NS(=O)(=O)c2ccc(-c3cc(C)no3)cc2)cc(OC)c1 | inactive |
| CC1CCCCN1C(=O)CSc1nc2ccccc2nc1Cc1ccc(Cl)cc1 (centres undefined) | inactive |
| COc1cccc(C(=O)N2c3cc(C)ccc3C(C)(c3ccccc3)CC2(C)C)c1 (centres undefined) | inactive |
| Cc1cccc(S(=O)(=O)Nc2cccc(-c3ccc(N4CCCCC4)nn3)c2)c1 | 2.39 µM (active) |
| Cc1nc(-c2ccc(F)cc2)sc1CCNC(=O)c1ccc(C(C)(C)C)cc1 | inactive |
| CCCOCc1cc(CN2CCN(c3cccc(Cl)c3)CC2)c(O)c2ncccc12 | inactive |
| Cc1ccc(Cl)cc1N(C)C(=O)C1CCCN(c2ncnc3onc(-c4ccc(F)cc4)c23)C1 (centres undefined) | inactive |

| Compound | Potency |
| --- | --- |
| Cc1ccccc1CN1c2ccccc2-c2nc(SCC(=O)Nc3cc(F)ccc3F)ncc2S1(=O)=O | inactive |
| CCOc1ccc(-n2c(/C=C/c3cccc(F)c3)nc3cc(OC)c(OC)cc3c2=O)cc1 | inactive |
| COC[C@H](NC(=O)c1cnc(C)s1)C(=O)N[C@@H](COC)C(=O)N[C@@H](Cc1ccccc1)C(=O)[C@@]1(C)CO1 | inactive |
| COc1ccc(S(=O)(=O)N2CCC(c3nnnn3-c3ccccc3)CC2)cc1OC | inactive |
| COc1cc(C2C(C(=O)Nc3ccccc3C)=C(C)Nc3nc(SCc4cc(C)ccc4C)nn32)ccc1O (centres undefined) | inactive |
| O=C(NC1CCCCC1)c1ccc(CSc2nc3cccnc3n2Cc2cccc(F)c2)cc1 | inactive |
| CCOc1ccc(C(=O)Nc2ccc(S(=O)(=O)N3CCCCC3c3cccnc3)cc2)cc1 (centres undefined) | inactive |
| CCS(=O)(=O)c1ncc(Cl)c(C(=O)NCc2ccc(OC)cc2)n1 | inactive |
| CCOc1ccc(NC(=O)c2ccc(F)c(S(=O)(=O)NCc3ccc4c(c3)OCO4)c2)cc1 | inactive |
| CCOC(=O)C1CCCN(C(=O)Cn2c(=O)cc(C)c3c(C)nn(C)c32)C1 (centres undefined) | inactive |
| CCOc1ccc(/C=C/c2nc(C#N)c(NCc3ccccc3)o2)cc1 | inactive |
| COc1ccc(Cl)cc1NC(=O)CSc1nccn1-c1ccc(Cl)cc1 | inactive |
| COc1ccc(C(=O)NCC(c2cccnc2)N2CCN(c3ccc(F)cc3)CC2)cc1 (centres undefined) | inactive |
| Cc1nnc(N2CCC(C(=O)NCCc3ccccc3Cl)CC2)c2nn(-c3ccccc3)c(C)c12 | inactive |
| COc1ccc(C(=O)Nc2nc(-c3nnn(-c4ccc(F)cc4F)c3C)ns2)cc1 | inactive |
| COC(=O)c1c(C)oc2ccc(N(C(=O)c3ccncc3)S(=O)(=O)c3ccc(Br)cc3)cc12 | inactive |
| CCOc1ccc(C(NC(=O)c2cc(OC)c(OC)c(OC)c2)c2cc(Cl)c3cccnc3c2O)cc1 (centres undefined) | inactive |
| Cc1ccc(CNC(=O)c2ccc(CSc3nc4ccncc4n3Cc3ccc(C)cc3)cc2)cc1 | inactive |
| Cc1ccc(C)c(N2CCN(C(=O)C3CCCN(S(=O)(=O)c4ccc5c(c4)oc(=O)n5C)C3)CC2)c1 (centres undefined) | inactive |

Source: PubChem BioAssay AID1508622 (National Center for Advancing Translational Sciences (NCATS), 2021)
